Reference: PubChem BioAssay AID2557 (NMMLSC, 2010)
Hit rate of the full screen: of about 330,000 compounds, about 650 (0.2%) were called active. The full list was thinned out, with actives kept by preference. Unmarked numbers belong to inactive results. Rule as the data show it: active = inhibition above about 50%; inactive = the rest.

Biological target: Integrin alpha-4 (Homo sapiens) (UniProt P13612)
Assay: inhibition in human VLA-4 binding assay, primary screen, VLA-4 allosteric modulator project, MLPCN library, flow cytometry, VLA-4 expressing cells (AID 2557)
Conditions: ligand binding flow cytometry, active compounds read high, about 7 µM as worked out from the volumes in the protocol

Integrin alpha-4 (Homo sapiens), sequence (P13612 whole entry, looked up): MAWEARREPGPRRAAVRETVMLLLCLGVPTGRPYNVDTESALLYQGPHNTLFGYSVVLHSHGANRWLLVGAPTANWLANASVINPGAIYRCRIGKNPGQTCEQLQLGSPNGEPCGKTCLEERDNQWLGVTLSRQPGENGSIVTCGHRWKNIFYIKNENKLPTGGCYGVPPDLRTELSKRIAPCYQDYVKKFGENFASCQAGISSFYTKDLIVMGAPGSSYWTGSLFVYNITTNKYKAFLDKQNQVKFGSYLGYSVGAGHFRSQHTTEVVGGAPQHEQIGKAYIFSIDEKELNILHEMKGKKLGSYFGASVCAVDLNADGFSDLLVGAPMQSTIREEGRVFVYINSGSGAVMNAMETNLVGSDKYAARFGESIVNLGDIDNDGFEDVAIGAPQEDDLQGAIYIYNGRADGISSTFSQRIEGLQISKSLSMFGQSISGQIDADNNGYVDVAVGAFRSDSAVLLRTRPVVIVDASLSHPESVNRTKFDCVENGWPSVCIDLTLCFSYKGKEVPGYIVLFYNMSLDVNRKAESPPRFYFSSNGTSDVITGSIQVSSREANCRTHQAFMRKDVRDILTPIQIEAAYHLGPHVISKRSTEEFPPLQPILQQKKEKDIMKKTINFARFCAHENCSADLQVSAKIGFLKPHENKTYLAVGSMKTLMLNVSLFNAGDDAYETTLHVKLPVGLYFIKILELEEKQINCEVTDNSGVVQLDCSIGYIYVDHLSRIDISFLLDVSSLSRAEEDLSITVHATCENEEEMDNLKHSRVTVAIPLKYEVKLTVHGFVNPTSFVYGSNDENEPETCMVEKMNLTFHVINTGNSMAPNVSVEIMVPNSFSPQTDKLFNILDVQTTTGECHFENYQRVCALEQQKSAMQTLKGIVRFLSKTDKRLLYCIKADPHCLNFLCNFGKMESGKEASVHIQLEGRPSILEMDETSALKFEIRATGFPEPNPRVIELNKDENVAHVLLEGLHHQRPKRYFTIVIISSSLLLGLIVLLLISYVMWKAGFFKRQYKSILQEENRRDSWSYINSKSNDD

**Q.** For N#CC1(NC(=O)COc2ccc3oc4ccccc4c3c2)CCCCC1, which inhibition is on record?
**A.** 17.8%

**Q.** How did the inhibition turn out when CC(=O)N1CCOc2ccc(S(=O)(=O)N3CCC(C(=O)Nc4ccccc4F)CC3)cc21 was run?
**A.** 47.6%

**Q.** For CC(=O)NCC(=O)N(C)C(C(=O)Nc1ccc2c(c1)OCCO2)c1ccccc1 (configuration not stated), which inhibition is on record?
**A.** 14.2%

**Q.** For CCN(CC(=O)NCc1ccc(Cl)cc1)C(=O)CSc1ccccc1, which inhibition is on record?
**A.** -3.34%

**Q.** How did the inhibition turn out when CC1O[C@@H](OC2C(O)C(C)O[C@H](OC(=O)[C@]34CCC(C)(C)C[C@H]3C3=CCC5[C@@]6(C)CC(O)C(O[C@@H]7OC(CO)C(O)[C@@H](O)[C@@H]7O)[C@@](C)(C(=O)O)C6CC[C@@]5(C)[C@]3(CO)CC4)C2O[C@H]2OC(C)[C@@H](O[C@@H]3OCC(O[C@@H]4OC(CO)C(O)[C@H](O)C4O)[C@@H](O)[C@@H]3O)[C@H](O)C2O)C(O)C(O)C1O (some centres not stated) was run?
**A.** -0.38%

**Q.** With COc1ccc(OCC(=O)NNC(=O)C2CCC2)cc1 as the compound, how does the inhibition read?
**A.** 13.2%

**Q.** How did the inhibition turn out when CCOC(=O)N1CCC(c2cc(=O)n(-c3ccccc3)[nH]2)CC1 was run?
**A.** -1.65%

**Q.** With O=C(O)c1ccc(-n2cccc2)cc1O as the compound, how does the inhibition read?
**A.** 7.46%

**Q.** For O=C(NCc1ccc2c(c1)OCO2)C12CC3CC(CC(C3)C1)C2, which inhibition is on record?
**A.** 0.46%

**Q.** Cc1cccc(NC(=O)NC2(C)CCS(=O)(=O)C2)c1 (configuration not stated) was tested. Which inhibition did it give?
**A.** 7.4%

**Q.** Which inhibition does the source give for COc1nc(OC)nc(N(C)CCO)n1 here?
**A.** 12.5%

**Q.** Which inhibition does the source give for CCC(C)(C)NC(=O)C(c1cccc(OC)c1OC)N(CC(C)C)C(=O)CCC(=O)Nc1cc(C)on1 (configuration not stated) here?
**A.** 1.27%

**Q.** With COCCN1C(=O)C(=O)/C(=C(/O)c2ccc(S(=O)(=O)N3CCCCC3)cc2)C1c1ccc(OC)c(OC)c1 (configuration not stated) as the compound, how does the inhibition read?
**A.** -2.1%

**Q.** How did the inhibition turn out when O=C(CN1CCC(NC(=O)Nc2ccccc2)CC1)Nc1cccc([N+](=O)[O-])c1 was run?
**A.** 50.6% (active)

**Q.** For COc1ccccc1N(C(=O)Cn1nnc2ccccc21)C(C(=O)NCc1ccco1)c1ccc(C)o1 (configuration not stated), which inhibition is on record?
**A.** 14%

**Q.** With O=C(CN1CCOCC1)Nc1cccc([N+](=O)[O-])c1 as the compound, how does the inhibition read?
**A.** -3.87%

**Q.** How did the inhibition turn out when Cc1c(C(=O)c2cccc([N+](=O)[O-])c2)c2ccccn2c1CCC#N was run?
**A.** -34.5%

**Q.** Cc1ccc(NC(=O)OCc2cncs2)cc1 was tested. Which inhibition did it give?
**A.** 52.5% (active)

**Q.** COc1ccc2c3c1O[C@H]1C[C@@H](O)C=C[C@@]31CCN(C)C2 was tested. Which inhibition did it give?
**A.** 13.3%

**Q.** Which inhibition does the source give for CC(=O)N1CCc2cc(S(=O)(=O)NC3CCCCC3)ccc21 here?
**A.** -5.2%

**Q.** With Cc1ccc(/C=C/C(=O)OCC(=O)NCc2ccc(Cl)cc2)o1 as the compound, how does the inhibition read?
**A.** 50.7% (active)

**Q.** With O=C(Nn1c(-c2ccccc2)nc2ccccc2c1=O)c1ccc([N+](=O)[O-])cc1 as the compound, how does the inhibition read?
**A.** 52% (active)

**Q.** How did the inhibition turn out when Cc1ccc(C2NC(=S)NC3=C2N2CCC3CC2)cc1 (configuration not stated) was run?
**A.** 2.28%

**Q.** How did the inhibition turn out when CCn1c(C)nc2cc(C(=O)NNS(=O)(=O)c3ccc(C)cc3C)ccc21 was run?
**A.** 1.05%

**Q.** For COc1ccc(C(=O)Oc2ccc(-c3nnco3)cc2)cc1S(=O)(=O)N1CCOCC1, which inhibition is on record?
**A.** -1.94%

**Q.** For COc1ccc(NC(=O)NC2CC3CCCC(C2)N3Cc2ccccc2)cc1 (configuration not stated), which inhibition is on record?
**A.** 6.26%

**Q.** Which inhibition does the source give for CCN(CC)S(=O)(=O)c1ccc(OC)c(NC(=O)CCc2c(C)noc2C)c1 here?
**A.** 9.08%

**Q.** O=C(CSc1nnc(-c2ccco2)n1-c1ccccc1)NCCc1ccccc1 was tested. Which inhibition did it give?
**A.** 4.12%

**Q.** For C=C(C)CNC(=S)/N=c1\scc(C)n1CC, which inhibition is on record?
**A.** 5.83%

**Q.** Cc1ccc(CNC(=O)CCCNC(=O)c2ccc(Cl)cc2)n1C was tested. Which inhibition did it give?
**A.** -1.01%

**Q.** How did the inhibition turn out when COC(=O)c1ccc(CN(c2ccccc2OC)S(=O)(=O)c2cccs2)o1 was run?
**A.** 12.4%

**Q.** With COC(=O)N/N=C/c1c[n+]([O-])c2ccccc2[n+]1[O-] as the compound, how does the inhibition read?
**A.** 52.6% (active)

**Q.** How did the inhibition turn out when N#CCC(=O)NC1CCC(CC2CCC(NC(=O)CC#N)CC2)CC1 (configuration not stated) was run?
**A.** -12%

**Q.** How did the inhibition turn out when Cc1cc(C(=O)Nc2c(C)nn(Cc3ccccc3)c2C)on1 was run?
**A.** 34.7%

**Q.** How did the inhibition turn out when Cc1cc(C)n(CC(O)CN(c2ccccc2)S(=O)(=O)c2ccc3ccccc3c2)n1 (configuration not stated) was run?
**A.** 50.2% (active)

**Q.** Which inhibition does the source give for Cn1c(=O)c2c(nc(N/N=C/c3cccs3)n2Cc2ccc(Br)cc2)n(C)c1=O here?
**A.** 7.63%

**Q.** Which inhibition does the source give for O=C(Nc1ccccc1Cl)NC1(C(=O)N2CCOCC2)CCCCC1 here?
**A.** 10.7%

**Q.** With Cc1cc(C)cc(NC(=O)COC(=O)c2cc(C)oc2C)c1 as the compound, how does the inhibition read?
**A.** 3.64%

**Q.** CC(=O)NC12CC3CC(C1)CC(C(=O)N1CCN(C(=O)c4ccco4)CC1)(C3)C2 was tested. Which inhibition did it give?
**A.** 6.83%

**Q.** CC1(C(=O)NCCc2c[nH]c3ccccc23)C=CC2(CCCCC2)N1C(=O)c1ccccc1 (configuration not stated) was tested. Which inhibition did it give?
**A.** 52.7% (active)

**Q.** Which inhibition does the source give for CCC/C(O)=C1\C(=O)CC(C)(C)CC1=Nc1ccccc1OC here?
**A.** 15.2%

**Q.** How did the inhibition turn out when COc1ccccc1CNC(=O)Cn1cc2c(n1)CCCC2 was run?
**A.** -20.9%

**Q.** Which inhibition does the source give for Cc1cc(N2CCCC2=O)cc(C)c1S(N)(=O)=O here?
**A.** 14.9%

**Q.** CCNC(=S)NNC(=O)Cc1ccccc1 was tested. Which inhibition did it give?
**A.** 94.9% (active)

**Q.** With Cc1ccc(CN2CCN(Cc3ccc4ncccc4c3)CC2CCO)cc1 (configuration not stated) as the compound, how does the inhibition read?
**A.** 7.01%

**Q.** Which inhibition does the source give for Cc1ccc(S(=O)(=O)N(Cc2ccccc2)c2ccccn2)cc1[N+](=O)[O-] here?
**A.** 6.28%

**Q.** Which inhibition does the source give for Cc1nn(Cc2ccc(Cl)c(Cl)c2)c(C)c1NC(=O)c1cc(C2CC2)on1 here?
**A.** 55% (active)
